# Source: PubChem BioAssay (NCI)
# About 79,000 compounds went through this panel and 15% of them were active in at least one assay; those are over-represented in the sample as a whole. Unmarked numbers belong to inactive results. Active and inactive are the calls of the source. Cut-off read from the data, not from the text of the source: active = growth inhibition above about 70%; inactive = the rest.
# Assay: NCI Yeast Anticancer Drug Screen. Data for the mec2-1 strain (AID 157)
# Details: S. cerevisiae mec2-1 strain, at 50.0 µM, active compounds read high
# Protocol: Growth inhibition of yeast strains with defined genetic alterations is measured as a screen for potential anti-cancer activity. Selected strains with alterations in DNA damage repair or cell cycle control were exposed to compounds and growth inhibition was measured relative to vehicle treated controls. The strain used in this assay is mec2-1
row,SMILES,growth inhibition
1,CCCC[P+](CCCC)(CCCC)c1ccccc1,12.3%
2,O=C(/C=C(/CC(=O)c1ccccc1)C(=O)c1ccccc1)c1ccccc1,-22.9%
3,OC(CN1CCc2ccccc2C1)c1ccccc1 (stereo not given),8.05%
4,O=S(=O)([O-])Sn1c(-c2ccccc2)c[n+]2ccccc12,5.55%
5,COc1cc(C)cc(O)c1C=O,-9.95%
6,COc1nc2cc3c(cc2n2cccc12)oc1ccccc13,7.5%
7,CCOC(=O)C(=CNC(=S)Nc1ccccc1)C(=O)OCC,-22.9%
8,CC12CCC3c4ccc(Cc5ccc([N+](=O)[O-])cc5)cc4CCC3C1CCC2=O (stereo not given),9.2%
9,COc1ccc(N=NN(C(C)=O)c2ccccc2)cc1,10.2%
10,Nc1ccc(C(=O)N/N=C/c2ccc(Cl)cc2Cl)cc1,-4.05%
11,CC(=O)C1(C)OC(c2ccccc2)=NC1=S (stereo not given),14.3%
12,NC(=O)CNCC1Cc2ccccc21 (stereo not given),6.85%
13,COc1ccc(N2C(=O)C3c4[nH]c5ccccc5c4C4CC(C)(C)CC(C)(C)C4C3C2=O)cc1 (stereo not given),10.7%
14,COc1cc2c(cc1OC)[C@H](C)N1CCc3cc(OC)c(OC)cc3[C@@H]1C2,-29.6%
15,CC(C)c1ccccc1N1C(=O)CC(Sc2ccccc2N)C1=O (stereo not given),-12.8%
16,Cc1ccc(C(=O)Nc2ccc(CP(=O)(O)O)cc2CP(=O)(O)O)cc1NC(=O)c1cccc(N)c1,-1.95%
17,CC(=O)C1(C(C)=O)OC2c3ccccc3C=CN2C=C1C=O (stereo not given),1.35%
18,CC1CCC2C1(C)CCC1C2(C)CCC2(C)C3CC(C)(C)CCC3(C)CCC12C (stereo not given),-35.8%
19,CCOC(=O)c1ccc(NC(=O)/C=C/C(=O)O)cc1,-17.9%
20,CC(=O)CCCC(CC(C)O)[Si](C)(C)C (stereo not given),-19.4%

row,SMILES,growth inhibition
1,Cc1nc(NCc2ccco2)nc(NCc2ccco2)c1[N+](=O)[O-],-18.6%
2,O=C(NCCCCCCNC(=O)N1CCCCC1)c1cccnc1,-21.3%
3,OCC1OC(O)C(CO)OC1O (stereo not given),-5.2%
4,CCOC(=O)C(F)C(C)=O (stereo not given),94.5% (active)
5,COc1cccc(C2=NC(C(C)C)CO2)c1OC (stereo not given),-16.4%
6,CCOC(=O)C(C(=O)OCC)C(C(=O)OCC)(C(=O)OCC)C(C(=O)OCC)C(=O)OCC,-9.15%
7,CC1(C)NC(=S)NC1=S,-6.9%
8,O=NN(CCF)C(=O)N[C@H]1CCCC[C@H]1O,-19.1%
9,CCOCC(=O)O,-1.25%
10,NCCCNC1CCCCC1,-27.9%
11,CCCCC1CC(c2ccc(Cl)cc2)=NO1 (stereo not given),-7%
12,Cc1nc(Nc2ccc([N+](=O)[O-])cc2)sc1C(=O)/C=C/c1ccc(N(C)C)cc1,-6.85%
13,NC1=C(O)C(=O)C(c2ccc3c(c2)CCC3)O1 (stereo not given),-14.7%
14,CC(=O)OCc1cc2c(cc1CNCc1ccccc1)OCO2,-2.15%
15,Cc1nn(C(=O)Cc2ccccc2)c2c1C(c1ccc(O)cc1O)SC(N)=N2 (stereo not given),-23.1%
16,CC(C)C1c2ccccc2C(=O)C1C(N)=O (stereo not given),-11.4%
17,CCCCCCCCCCCCCCCCCCSCCCCCCCCCCCCCCCCCC,2.75%
18,COc1c2ccoc2c(S(=O)(=O)Nc2ccc(Cl)cc2)c2oc(C)cc(=O)c12,-29.9%
19,C[N+](C)(C)C12CCCC1S(=O)(=O)C2 (stereo not given),4.25%
20,O=C1NC(=O)c2c1c1cnn(-c3ccccc3)c1n1cccc21,4.35%
